Screening data from PubChem BioAssay.
Shown are actives, neighbours in structure and some others; about 3.5% of the full set was active somewhere.
Rv3671c inh – inhibits the M. tuberculosis serine protease Rv3671c | inhibition, % at 5.96 µM | 0.048% of 320,000 active | P9WHR9; in the data active = inhibition above about 38%;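 note: extracellular domain of Rv3671c used as enzyme; 0% = enzyme with DMSO and 100% = no enzyme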
Mtb FBA inh – inhibits M. tuberculosis FBA enzyme; P9WQA3; purified M. tuberculosis FBA, fluorescence read-out; inhibition, % at 1 µM; 2.3% of 360,000 active; AID 588726;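 note: 0% = vehicle and 100% = reference inhibitor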
GDH-TPI counter-1 – GDH-TPI coupled enzyme inhibition counter-screen; GDH-TPI coupled enzyme counterscreen, NADH absorbance; inhibition, % at 4.8 µM; 1.2% of 360,000 active; in the data active = inhibition above about 30%;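 note: 0% = DMSO wells and 100% = wells lacking the enzyme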
Mtb UGM inh – Mtb UDP-galactopyranose mutase inhibition | purified UGM, fluorescence polarization probe displacement | inhibition, % at 10 µM | 0.06% of 320,000 active | AID 504406 | P9WIQ1; in the data active = inhibition above about 10%, passing the limit was not always enough
Target sequence (P9WIQ1 whole entry, looked up): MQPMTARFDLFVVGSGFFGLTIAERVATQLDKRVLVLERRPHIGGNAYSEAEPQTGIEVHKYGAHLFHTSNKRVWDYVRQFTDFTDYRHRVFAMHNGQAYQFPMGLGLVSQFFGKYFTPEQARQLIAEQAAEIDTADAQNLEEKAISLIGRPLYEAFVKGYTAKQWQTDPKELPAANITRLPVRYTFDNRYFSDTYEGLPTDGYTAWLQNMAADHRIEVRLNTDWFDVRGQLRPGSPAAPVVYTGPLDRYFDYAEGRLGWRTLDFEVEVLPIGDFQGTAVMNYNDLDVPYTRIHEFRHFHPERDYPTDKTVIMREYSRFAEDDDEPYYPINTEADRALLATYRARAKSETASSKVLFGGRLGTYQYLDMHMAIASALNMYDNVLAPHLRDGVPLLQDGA
Mtb FBA confirm – confirmation of M. tuberculosis fructose-bisphosphate aldolase inhibitors; inhibition, % at 1 µM; AID 651616; 78% of 5,600 active; purified M. tuberculosis FBA, fluorescence read-out; shares compounds with Mtb FBA inh;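 note: 0% = vehicle wells and 100% = reference inhibitor wells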
GDH-TPI counter-2 – counter-screen for M. tuberculosis FBA inhibitors: GDH-TPI coupled enzyme inhibition; inhibition, % at 1 µM; shares compounds with Mtb FBA inh; 81% of 5,600 active; AID 652141; GDH-TPI coupled enzyme counterscreen, fluorescence; in the data active = inhibition above about 10%
The depositor's hits bear a star. Cut-off read from the data, not from the text of the source, unless noted: active = inhibition above about 27%; inactive = the rest.

`Cc1ccc(Oc2ccc(NC(=O)CSc3n[nH]c(N)n3)cc2)cc1` gave Rv3671c inh 1, Mtb FBA inh 32*, GDH-TPI counter-1 11, Mtb UGM inh -1, Mtb FBA confirm -1 and GDH-TPI counter-2 -3.
Screening CCOc1ccc(-c2cc3cc(OC)c(OC)cc3c(C)n2)cc1 returned Rv3671c inh 6, Mtb FBA inh 28*, GDH-TPI counter-1 2, Mtb UGM inh 0, Mtb FBA confirm 60* and GDH-TPI counter-2 43*.
Screening CCOC(=O)Cc1c(C)nc2c(-c3ccccc3)c(-c3ccccc3)[nH]n2c1=O returned Rv3671c inh 4, Mtb FBA inh 72*, GDH-TPI counter-1 16, Mtb FBA confirm 58* and GDH-TPI counter-2 41*.
CCn1nc2cc(C(=O)NCCc3cccs3)ccc2c1OC was read as Rv3671c inh -1, Mtb FBA inh 41*, GDH-TPI counter-1 4, Mtb UGM inh -2, Mtb FBA confirm active and GDH-TPI counter-2 196*.
For CCCCn1nc2cc(C(=O)NCc3cc(C(F)(F)F)cc(C(F)(F)F)c3)ccc2c1OCC the results were Rv3671c inh -7, Mtb FBA inh 18, GDH-TPI counter-1 12 and Mtb UGM inh -2.
`NC(=O)c1ncn([C@@H]2O[C@H](CNCc3ccc(-c4cc(C(F)(F)F)ccc4Cl)o3)[C@@H](O)[C@H]2O)n1` gave Mtb FBA inh 3 and GDH-TPI counter-1 6.
For Cc1ccc(S(=O)(=O)NC(C)(C)CN2CCC(Cc3ccccc3)CC2)cc1 the results were Rv3671c inh 9, Mtb FBA inh 11 and GDH-TPI counter-1 0.
CCCc1c(C(=O)N/N=C/C(C)=C/c2ccccc2)nnn1-c1nonc1N was read as Rv3671c inh 3, Mtb FBA inh 2, GDH-TPI counter-1 3 and Mtb UGM inh 1.
`CCOC(=O)N1CCN(C(=O)COC(=O)c2oc3ccc(OC)cc3c2C)CC1` gave Rv3671c inh 5, Mtb FBA inh 48*, GDH-TPI counter-1 -1, Mtb UGM inh -10, Mtb FBA confirm active and GDH-TPI counter-2 active.
NNC(=O)Cn1c(-c2ccccn2)nc2ccccc21 was read as Rv3671c inh -3, Mtb FBA inh 2, GDH-TPI counter-1 -2 and Mtb UGM inh 1.
`COc1ccc(OC)c(-n2c(C)ccc2-c2ccc(S(C)(=O)=O)cc2)c1` gave Rv3671c inh -1, Mtb FBA inh 91*, GDH-TPI counter-1 19, Mtb UGM inh -1, Mtb FBA confirm 87* and GDH-TPI counter-2 97*.
`CC1CCCCN1CCNC(=O)c1cnn2ccccc12` (configuration not stated) gave Rv3671c inh 4, Mtb FBA inh 40*, GDH-TPI counter-1 16, Mtb UGM inh 1, Mtb FBA confirm 23 and GDH-TPI counter-2 14*.
CCC(CO)Nc1ccn2nc(-c3cc(OC)c(OC)c(OC)c3)cc2n1 (configuration not stated) was read as Mtb FBA inh 32*, GDH-TPI counter-1 14, Mtb FBA confirm -9 and GDH-TPI counter-2 -7.
`O=C(CN1C(=O)CCC1=O)Nc1nc(-c2nc3ccccc3s2)cs1` gave Rv3671c inh 6, Mtb FBA inh 34*, GDH-TPI counter-1 -2, Mtb UGM inh -1, Mtb FBA confirm 10 and GDH-TPI counter-2 4.
O=C1c2cccc3cccc(c23)C(=O)N1CC1CCN(S(=O)(=O)c2ccccc2)CC1 was read as Mtb FBA inh 54*, GDH-TPI counter-1 -5, Mtb FBA confirm 47* and GDH-TPI counter-2 29*.
Screening CCOc1c2ccc(C(=O)NCCc3ccc(C)cc3)cc2nn1CC returned Rv3671c inh 6, Mtb FBA inh 51*, GDH-TPI counter-1 1, Mtb UGM inh 2, Mtb FBA confirm 121* and GDH-TPI counter-2 105*.
Screening CCOC(=O)c1c(S(=O)(=O)NCC(C)c2ccccc2)c(C)n(C)c1C (configuration not stated) returned Rv3671c inh 4, Mtb FBA inh 4, GDH-TPI counter-1 10 and Mtb UGM inh 7.
Screening COC(=O)c1ccc(COc2cc(C)cc3oc(=O)c4c(c23)CCCC4)o1 returned Rv3671c inh -2, Mtb FBA inh 4, GDH-TPI counter-1 8 and Mtb UGM inh 1.
`C=CCOc1c2ccc(C(=O)NC3CCCc4ccccc43)cc2nn1C` (configuration not stated) gave Rv3671c inh -4, Mtb FBA inh 15, GDH-TPI counter-1 5 and Mtb UGM inh 0.
Screening COc1ccc(-c2nc(C#N)c(NCCc3ccccc3)o2)cc1OC returned Rv3671c inh -1, Mtb FBA inh 102*, GDH-TPI counter-1 20, Mtb UGM inh 2, Mtb FBA confirm active and GDH-TPI counter-2 active.
For COc1ccccc1N=Cc1c(O)n(C)c(=O)n(C)c1=O the results were Rv3671c inh 5, Mtb FBA inh 2, GDH-TPI counter-1 20 and Mtb UGM inh 2.
Screening Cc1coc2c1c(C)cc1oc(=O)c(CC(=O)NCC(=O)O)c(C)c12 returned Mtb FBA inh 101*, GDH-TPI counter-1 19, Mtb UGM inh 2, Mtb FBA confirm 141* and GDH-TPI counter-2 94*.
For O=C(Cc1ccccc1)Nc1cccc(C(=O)O)c1O the results were Rv3671c inh -10, Mtb FBA inh 76*, GDH-TPI counter-1 5, Mtb UGM inh 1, Mtb FBA confirm 82* and GDH-TPI counter-2 49*.
`Cn1c(=O)c2cc(NC(=O)CCc3cccc(Cl)c3)ccc2n1Cc1cccc(C(F)(F)F)c1` gave Mtb FBA inh 37*, GDH-TPI counter-1 -4, Mtb FBA confirm 96* and GDH-TPI counter-2 84*.
Screening NS(=O)(=O)c1ccc(S(=O)(=O)N2CCCC(c3ccccc3)C2)cc1 (configuration not stated) returned Mtb FBA inh 6 and GDH-TPI counter-1 15.
Screening O=C(NC1CCCCC1)c1cc(S(=O)(=O)N2CCCC2)ccc1Cl returned Rv3671c inh 1, Mtb FBA inh 104*, GDH-TPI counter-1 0, Mtb UGM inh 0, Mtb FBA confirm 77* and GDH-TPI counter-2 58*.
`CNC(=O)c1[nH]nc2c1CCc1ccccc1-2` gave Rv3671c inh -10, Mtb FBA inh 4, GDH-TPI counter-1 5 and Mtb UGM inh 2.
For Cc1cc(=O)oc2cc(OC(=O)c3ccccc3)ccc12 the results were Rv3671c inh 3, Mtb FBA inh 75*, GDH-TPI counter-1 4, Mtb UGM inh 0, Mtb FBA confirm active and GDH-TPI counter-2 active.
Screening CC(=O)Nc1cncc(-c2ccc(CN(C)C)cc2)n1 returned Mtb FBA inh 5 and GDH-TPI counter-1 6.
